Experimental findings from PubChem BioAssay AID1159580 (chemical genetic matrix, 2015) are described below.

SMILES strings stand for the structures. Among all 5,500 compounds or so, about 2,000 (36%) were called active. About 18% were inconclusive and are not listed. The list shows a part of the results. A number with no mark means an inactive call. No stated cut-off is given here; in the data, active means normalized growth mostly below about 0.91 (no sharp cut-off); inconclusive means no clear call, values can overlap the other calls; inactive means mostly above about 0.92.

This assay can be described thus: chemical genetic growth profiling, strain panel (AID 1159580).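 Further: tested at 20 µM; growth read once vehicle control cultures reached saturation at 30 °C; 1 = growth at the plate median or of vehicle wells.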 The settings on record: S. cerevisiae deletion strains, growth OD.
Where [1] appears, read: locus YAL040C, strain CLN3, stronger effect = lower value.
The mark [2] stands for this setting: locus YCL061C, strain MRC1 (second series), stronger effect = lower value.
[3] abbreviates: locus YDR150W, strain NUM1, stronger effect = lower value.
Where [4] appears, read: locus YDR363W, strain ESC2, stronger effect = lower value.
Setting [5] is: locus YER002W, strain NOP16, stronger effect = lower value.
Where [6] appears, read: locus YMR263W, strain SAP30, stronger effect = lower value.
[7] abbreviates: locus YNL175C, strain NOP13, stronger effect = lower value.
The mark [8] stands for this setting: locus YNL197C, strain WHI3, stronger effect = lower value.
Where [9] appears, read: locus YNL224C, strain SQS1, stronger effect = lower value.
Where [10] appears, read: locus YOR083W, strain WHI5 (second series), stronger effect = lower value.
The mark [11] stands for this setting: locus YPL055C, strain LGE1, stronger effect = lower value.
Setting [12] is: locus YGR229C, strain SMI1, stronger effect = lower value.
Where [13] appears, read: locus YMR307W, strain GAS1, stronger effect = lower value.
Setting [14] is: locus YPL241C, strain CIN2, stronger effect = lower value.

Consider `CCCCCCCCCCCCCCCC(=O)NCC(COP(=O)([O-])OCC[N+](C)(C)C)OCC` (configuration not stated), for which the normalized growth is 0.322 (active) under setting [1]; 0.155 (active) under setting [2]; 0.0974 (active) under setting [3]; 0.165 (active) under setting [4]; 0.0938 (active) under setting [5]; 0.971 (locus YGR078C, strain PAC10, stronger effect = lower value). Also, the normalized growth runs as follows: under setting [6], 0.619 (active); under setting [7], 0.0862 (active); under setting [8], 0.373 (active); under setting [9], 0.151 (active); under setting [10], 0.223 (active); under setting [11], 0.109 (active).
As for `CCCCCCCCCCCCCCCCCC(=O)NCC(COP(=O)([O-])OCC[N+](C)(C)C)OCC` (configuration not stated), the normalized growth is 0.0918 (active) under setting [1]; 0.0501 (active) under setting [2]; 0.0538 (active) under setting [3]; 0.0807 (active) under setting [4]; 0.0757 (active) under setting [5]; 0.0622 (active) under setting [12]. The normalized growth (locus YJR075W, strain HOC1, stronger effect = lower value) is 0.0689 (active); the normalized growth under setting [6] was 0.0519 (active); the normalized growth under setting [13] was 0.0635 (active); the normalized growth (locus YNL128W, strain TEP1, stronger effect = lower value) was 0.0936 (active); the normalized growth (locus YNL153C, strain GIM3, stronger effect = lower value) was 0.0918 (active); the normalized growth under setting [7] is 0.0883 (active). Moreover, the normalized growth is 0.0927 (active) under setting [8], 0.0836 (active) under setting [9], 0.116 (active) under setting [10] and 0.0483 (active) under setting [14].
As for `CCCCCCCCCCCCCCCCCCNC(=O)OCC(COP(=O)([O-])OCC[n+]1ccsc1)OC` (configuration not stated), the normalized growth reads like this: (locus YAL013W, strain DEP1, stronger effect = lower value) 0.983; under setting [1], 1; under setting [2], 1; under setting [4], 1.03; under setting [5], 1.01; under setting [12], 0.936. Besides, the normalized growth reads like this: under setting [6], 1; under setting [13], 0.968; under setting [7], 1.03; under setting [8], 1.06; under setting [9], 1.03; under setting [10], 1.01. Further, the normalized growth was 1.04 under setting [11] and 1.01 under setting [14].
